Experimental findings from PubChem BioAssay (NCI) are described below.

Test [1] is described as follows: NCI Yeast Anticancer Drug Screen. Data for the rad50 strain (AID 155).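 Also: 0% = growth of vehicle-only cultures of the same strain.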 The following applies: S. cerevisiae rad50 strain growth inhibition; at 50.0 µM; stronger effect = higher value. A digest of the protocol:
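Compounds were tested on a yeast strain with an engineered DNA damage repair alteration; the reported value is growth inhibition normalised to vehicle treatment.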

Test [2] in a line: NCI Yeast Anticancer Drug Screen. Data for the mec2-1 strain (AID 157). The following applies: S. cerevisiae mec2-1 strain, at 50.0 µM, stronger effect = higher value. A digest of the protocol:
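Cells of the genetically defined mec2-1 yeast strain are incubated with test compound. Inhibition of growth is calculated against vehicle-treated controls.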

Test [3] in a line: NCI Yeast Anticancer Drug Screen. Data for the sgs1 mgt1 strain (AID 161).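 Also: 0% = growth of cultures given vehicle only.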 Particulars: S. cerevisiae sgs1 mgt1 strain, at 50.0 µM, stronger effect = higher value. Summed up:
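Read-out: growth inhibition vs vehicle controls. Cells: mutant yeast strain deficient in DNA damage repair.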

A short description of test [4]: NCI Yeast Anticancer Drug Screen. Data for the cln2 rad14 strain (AID 165).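 Also: 0% = growth equal to vehicle treated cultures.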 Particulars: S. cerevisiae cln2 rad14 strain, at 50.0 µM, stronger effect = higher value. A digest of the protocol: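 The screen exposed genetically defined yeast (cln2 rad14) to test compounds and scored growth inhibition relative to vehicle-treated controls.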
Test [5] in a line: NCI Yeast Anticancer Drug Screen. Data for the bub3 strain (AID 167). The following applies: S. cerevisiae bub3 mutant strain, at 50.0 µM, stronger effect = higher value. A digest of the protocol: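 Growth of a checkpoint-deficient yeast mutant is measured after compound exposure. Values represent inhibition relative to vehicle.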
The nature of test [6]: NCI Yeast Anticancer Drug Screen. Data for the mlh1 rad18 strain (AID 175). The following applies: S. cerevisiae mlh1 rad18 strain growth inhibition; at 50.0 µM; stronger effect = higher value. Summed up: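 Compound-treated yeast growth, normalised to vehicle controls. Strain bears defined DNA repair mutations.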

The panel holds about 79,000 compounds, 15% with a hit somewhere; the sample as a whole holds those more often. A number with no mark means an inactive call. Active and inactive are the calls of the source. Rule as the data show it: active = growth inhibition above about 70%; inactive = the rest.

`Nc1c(-c2nc3ccccc3s2)[n+]([O-])c2ccccc2[n+]1[O-]`: the growth inhibition in test [1] was 7.45%; in test [2], 20.6%; in test [3], 19%; in test [4] it was 29.6%; in test [5] it was -57.8%; in test [6] it was 15.9%.
For `O=C1CSC(=S)N1c1ccccc1`, the growth inhibition in test [1] was 2.2%; in test [2], -3.8%; in test [3], -3.6%; in test [4] it was -4.75%; in test [5], 0.8%; in test [6], 2.9%.
On to `COc1ccc(/C=C2\CCC(C)(CN(C)C)C2=O)cc1` (stereo not given), for which the growth inhibition in test [1] was 36.5%; in test [2], 14.6%; in test [3], 8.15%; in test [4], 21.1%; in test [5], 4.35%; in test [6], 43%.
For the molecule `Cc1cccc(-c2nnc3s/c(=C\c4ccc(N(C)C)cc4)c(=O)n23)c1`, the growth inhibition in test [1] is -3.05%; in test [2], 8.15%; in test [3], 13.4%; in test [4], 13.8%; in test [5] it was 13.5%; in test [6], 16.4%.
`N#CNc1c2ccccc2nc2ccccc12`: the growth inhibition in test [1] was -12.1%; in test [2] it was 1.05%; in test [3] it was -16.6%; in test [4], 2.85%; in test [5], 6.5%; in test [6], -4.75%.
As to `OCC1c2ccccc2C(CO)c2c1ccc1ccccc21` (stereo not given), the growth inhibition in test [1] was -0.3%; in test [2], -2.3%; in test [3] it was -7.1%; in test [4] it was 11.1%; in test [5], -9.15%; in test [6], 4.45%.
For the molecule `CC(C)Sc1nc2ccc(NC(=O)/C=C/C(=O)O)cc2s1`, the growth inhibition is 18.9% in test [1]; 8.65% in test [2]; 4.95% in test [3]; 14.1% in test [4]; 13.7% in test [5]; 12.1% in test [6].
On to `[Cu+2].[NH-]C(CC(=O)O)C(=O)O.[NH-]C(CC(=O)O)C(=O)O` (stereo not given), for which the growth inhibition is -35.3% in test [1]; -11.7% in test [2]; -13.7% in test [3]; 64.4% in test [4]; -61.3% in test [5]; -3.45% in test [6].
For `O=C(OCC1OC(OCc2ccccc2)C(OC(=O)c2ccccc2)C1OC(=O)c1ccccc1)c1ccccc1` (stereo not given), the growth inhibition in test [1] is -10.2%; in test [2] it was -6.1%; in test [3], -2.4%; in test [4], -3%; in test [5] it was -13.5%; in test [6], -24.1%.
With `NCCCCCCCCCCCCN`, the growth inhibition in test [1] was -6.15%; in test [2], -11.8%; in test [3], -0.3%; in test [4] it was -37.2%; in test [5], -13.5%; in test [6], 19%.
Take `CC(=O)Oc1ccc(C2c3cc(OC(C)=O)c(OC(C)=O)cc3CC3C(=O)OCC32)cc1OC(C)=O` (stereo not given): the growth inhibition is 2.45% in test [1]; -4.85% in test [2]; 2.6% in test [3]; -36.3% in test [4]; 12.3% in test [5]; 1.1% in test [6].
`COc1ccc(NC(=O)C(=O)Cc2nc3ccc(C(=O)c4ccccc4)cc3[nH]c2=O)c([N+](=O)[O-])c1`: the growth inhibition was 36% in test [1]; 2.65% in test [2]; 12.7% in test [3]; 19.1% in test [4]; 11.8% in test [5]; 22.6% in test [6].
With `O=C(NNC(=O)c1cccc(F)c1)c1cccc(F)c1`, the growth inhibition is -20.6% in test [1]; -8.1% in test [2]; -13.3% in test [3]; 18.9% in test [4]; -6.4% in test [5]; -1.75% in test [6].
With `COC(=O)C1CC2CC1C1C2SC(F)(F)C1(F)F` (stereo not given), the growth inhibition in test [1] is 0.2%; in test [2], -1.7%; in test [3] it was 6.4%; in test [4] it was 7.8%; in test [5] it was -5%; in test [6], 17.1%.
In the case of `CCOC(=O)c1cc2cc(Br)ccc2[nH]1`, the growth inhibition in test [1] was 2%; in test [2], -24%; in test [3], 8.5%; in test [4], 5.9%; in test [5], -2.7%; in test [6] it was 20.4%.
Regarding `Brc1cccc2ccccc12`, the growth inhibition in test [1] is 23.6%; in test [2], -13.9%; in test [3] it was 0.7%; in test [4], -38%; in test [5], -12.3%; in test [6], 6.85%.
With `O=C1C2=C(CCC2)C(=O)N1c1ccc(N2C(=O)C3=C(CCC3)C2=O)cc1`, the growth inhibition was -12.6% in test [1]; -4.55% in test [2]; -16.2% in test [3]; -15.4% in test [4]; -10.6% in test [5]; -13.2% in test [6].
As for `COC(=O)C1(CC(=O)c2ccc(N3CCN(c4ccc(C(=O)CC5(C(=O)OC)NC(=S)NC(=O)C5C#N)cc4)CC3)cc2)NC(=S)NC(=O)C1C#N` (stereo not given), the growth inhibition is -19.5% in test [1]; -0.6% in test [2]; -21.4% in test [3]; 3.95% in test [4]; -18% in test [5]; -17.1% in test [6].
`CCCCCCCC(=O)OC(CC)CCCC` (stereo not given): the growth inhibition was 5.25% in test [1]; -9.9% in test [2]; 1.5% in test [3]; 8.35% in test [4]; 3.6% in test [5]; -1.2% in test [6].
Take `Cc1ccc2c(c1)nc(-c1ccccn1)n2CCc1ccncc1`: the growth inhibition in test [1] was 62.5%; in test [2], 34.1%; in test [3] it was 77% (active); in test [4], 90.3% (active); in test [5], 92.7% (active); in test [6], 53.8%.
